{
  "source": "PubChem BioAssay AID1021",
  "about": "(Emory University Molecular Libraries Screening Center, 2008)",
  "note": "Out of some 220,000 compounds screened, about 2,100 (0.95%) were called active. For the sample, actives were picked, then their nearest neighbours and some compounds at random. Values without a mark were called inactive.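 How the source made its calls: active means compounds that cut the binding signal by more than half at the single screening dose; inactive means the rest.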",
  "data": [
    {"target": "Induced myeloid leukemia cell differentiation protein Mcl-1 (Homo sapiens) (UniProt Q07820)", "sequence (Q07820 whole entry, looked up)": "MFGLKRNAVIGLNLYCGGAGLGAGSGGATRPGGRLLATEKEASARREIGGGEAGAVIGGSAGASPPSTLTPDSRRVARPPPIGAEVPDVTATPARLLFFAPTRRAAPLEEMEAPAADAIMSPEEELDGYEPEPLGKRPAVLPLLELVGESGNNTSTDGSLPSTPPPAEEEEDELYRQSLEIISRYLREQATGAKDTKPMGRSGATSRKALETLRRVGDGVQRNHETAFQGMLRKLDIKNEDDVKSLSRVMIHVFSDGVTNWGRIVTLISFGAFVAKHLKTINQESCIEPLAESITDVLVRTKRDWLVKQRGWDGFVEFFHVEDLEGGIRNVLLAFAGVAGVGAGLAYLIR", "test": "Mcl-1/Bid binding inhibitors, primary screen, biochemical, TR-FRET, 1536-well (AID 1021);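 further: His-tagged Mcl-1 with europium anti-His antibody binding Bid BH3 peptide; 0% = Mcl-1 plus peptide wells and 100% = peptide-only wells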", "details": "TR-FRET Mcl-1/Bid-Dy647 peptide binding, at 21.7 µM, stronger effect = higher value", "values": [
      {"smiles": "COc1ccc(-n2c(O)c(C(C)=Nc3ccc4c(c3)CCC4)c(=O)[nH]c2=O)cc1", "inhibition": "-2.41%"},
      {"smiles": "O=C(Cc1ccccc1)N1CCN(C2CCCCCC2)CC1", "inhibition": "17%"},
      {"smiles": "CC1=C2C(=O)C3C(CC=C4CC(OC5OC(O)C(O)C(O)C5CO)CCC43C)C2CCC12OC1CC(C)CNC1C2C", "note": "(stereo not given)", "inhibition": "-4.26%"},
      {"smiles": "Cc1cccc(N2C(=O)NC(=O)/C(=C\\c3cnn(-c4ccccc4)c3)C2=O)c1", "inhibition": "-15.1%"},
      {"smiles": "CC1CCCCN1Cc1cccnc1", "note": "(stereo not given)", "inhibition": "49.3%"},
      {"smiles": "O=C(c1cc2nc(-c3ccccc3)cc(-c3ccccc3)n2n1)N1CCC2(CC1)OCCO2", "inhibition": "12.9%"},
      {"smiles": "COc1ccccc1CN1CCN(C(=O)Cc2ccccc2)CC1", "inhibition": "68% (active)"},
      {"smiles": "CNC(=O)O/N=C(\\N)Cc1csc2ccc(Cl)cc12", "inhibition": "-11.9%"},
      {"smiles": "O=C(O)COc1ccccc1/C=C1\\C(=O)NC(=O)N(CCC2=CCCCC2)C1=O", "inhibition": "2.6%"},
      {"smiles": "O=c1c2ccccc2nc(/C=C/c2ccco2)n1-c1ccccc1O", "inhibition": "-66%"},
      {"smiles": "COc1ccc(C(=O)C2CCCN(Cc3ccc(C)s3)C2)cc1OC", "note": "(stereo not given)", "inhibition": "-15%"},
      {"smiles": "CCOc1ccc(CN(CCCl)CCCl)cc1C(=O)OC", "inhibition": "63.2% (active)"},
      {"smiles": "CC(=O)Cc1ccc(OC(C)C)cc1", "inhibition": "29.9%"},
      {"smiles": "O=C1NC(=O)N(c2ccc(F)cc2)C(=O)/C1=C/c1ccc2c(c1)CCCN2Cc1ccccc1", "inhibition": "74.2% (active)"},
      {"smiles": "CCc1nnc(NS(=O)(=O)c2ccc(N=Cc3c(O)n(-c4ccccc4)c(=O)[nH]c3=O)cc2)s1", "inhibition": "-3.62%"},
      {"smiles": "CN1CCN(Cc2ccc(OC(F)(F)F)cc2)CC1", "inhibition": "56.4% (active)"},
      {"smiles": "O=C(Cc1ccccc1[N+](=O)[O-])N1CCN(Cc2ccc3c(c2)OCO3)CC1", "inhibition": "-23.7%"},
      {"smiles": "CCOP(=O)(OCC)C(NC(=O)NC)C(N)=O", "note": "(stereo not given)", "inhibition": "-3.96%"},
      {"smiles": "O=C1NC(=O)N(c2ccccc2)C(=O)/C1=C/c1ccc([N+](=O)[O-])s1", "inhibition": "-21.7%"},
      {"smiles": "CN1CCN(Cc2ccccc2C(F)(F)F)CC1", "inhibition": "-13%"}
    ]}
  ]
}
